High-throughput results as filed in PubChem BioAssay.
The full list was thinned out, with hits kept by preference.
CBX7 inh = CBX7 chromodomain binding inhibitors, primary screen, biochemical, AlphaScreen; 66,000 compounds, 1.1% hits; AID 1224903, 2016; Chromobox protein homolog 7 (Homo sapiens), O95931; normalised signal (fraction of DMSO) (concentration not given with the values); AlphaScreen His6-CBX7 / biotin-H3K27me3 peptide binding; active compounds read low; in the data active means normalised signal below about 0.5
Target sequence (O95931 whole entry, looked up): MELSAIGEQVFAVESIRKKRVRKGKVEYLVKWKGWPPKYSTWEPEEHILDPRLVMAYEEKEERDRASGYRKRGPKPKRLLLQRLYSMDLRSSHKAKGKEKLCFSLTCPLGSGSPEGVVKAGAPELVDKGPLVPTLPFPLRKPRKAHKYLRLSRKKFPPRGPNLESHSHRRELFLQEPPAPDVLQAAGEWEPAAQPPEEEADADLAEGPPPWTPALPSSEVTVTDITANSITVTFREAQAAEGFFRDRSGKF
An asterisk follows results filed as active.

SMILES	CBX7 inh
COc1ccc(Oc2nc(-c3ccc(Cl)cc3)nc3ccccc23)cc1	1.12
CCOc1ccc(N2C(=O)c3ccccc3C2Nc2ccc(C)cc2)cc1 (stereo not given)	0.917
CCCC(=O)NC(c1ccc(OC)cc1)c1cc(Cl)c2cccnc2c1O (stereo not given)	0.776
Cc1ccnc(Nc2nc(-c3sc(N)nc3C)cs2)c1	0.404*
N#Cc1nc(COc2ccc(F)cc2)oc1N1CCC(C(N)=O)CC1	0.986
CCN(c1ccccc1)S(=O)(=O)c1ccc(C(=O)Nc2nnc(COC)o2)cc1	0.787
CCCN1CCCc2cc(CN(CCCOC)C(=O)Nc3ccc(OCC)cc3)ccc21	0.233*
Cc1ccc(NC(=O)Nc2ccc3snnc3c2)cc1Cl	1.05
COc1ccc(Cl)cc1C(=O)Nc1nnc(C(C)C)s1	1.09
CCOC(=O)C1CCN(c2nc3cc(Br)ccc3s2)CC1	1.09
CCn1c(=O)cc(OCC(=O)NCc2ccc(C)cc2)c2ccccc21	0.869
CCOC(=O)c1cnc2ccc(C)cc2c1Nc1ccc(N2CCCCC2)cc1	0.278*
Cc1ccn2c(Nc3ccccc3C)c(-c3ccc(Cl)cc3)nc2c1	0.851
CC1CCCC(C)N1C(=O)CN(C)S(=O)(=O)c1cccc2cccnc12 (stereo not given)	0.981
CCN(Cc1ccccc1)S(=O)(=O)c1ccc(C(=O)Nc2nnc(-c3ccc(OC)cc3)o2)cc1	1.18
CCOC(=O)CCCCC(=O)c1[nH]c(=O)[nH]c1CSc1nnc2c(n1)[nH]c1ccccc12	0.423*
CCc1ccc(N(CC(=O)NC2CCCC2)S(=O)(=O)c2c(C)noc2C)cc1	0.944
Brc1cccc(-c2nc(-c3ccccc3)c(-c3ccc(Oc4ccccc4)cc3)[nH]2)c1	0.789
OC(c1cccc2ccccc12)c1nccn1Cc1ccccc1 (stereo not given)	0.992
CC(C)n1cnc2cc(NCc3ccc(Br)cc3)ccc21	0.378*
C#CC(C)(C)NS(=O)(=O)c1cc(-c2nnc(Nc3ccccc3)c3ccccc23)ccc1C	1
CN(Cc1ccccc1)S(=O)(=O)c1ccc(C(=O)Nc2ccccc2-c2nc3ccccc3o2)cc1	1
Cc1cccc(NC(=O)C(=O)NCCCN2CCOCC2)c1C	0.911
COC(=O)Cc1nc(Nc2cccc(OC)c2)c2c(C)c(C)sc2n1	0.795
O=C(O)CC(NCc1cccnc1)c1cccs1 (stereo not given)	1.01
SMILES	CBX7 inh
COc1cccc(-n2ccnc2SCC(=O)Nc2ccccc2F)c1	0.535
CCCn1cnc2cc(NCc3cccc(Br)c3)ccc21	0.329*
N#Cc1nc(-c2ccc(F)cc2)oc1N1CCCCCC1	0.794
CC(C)N(Cc1ccccc1)S(=O)(=O)c1ccc(C(=O)Nc2nnc(-c3cccs3)o2)cc1	0.878
CCOc1ccc(NC(=O)N(CCN2CCOCC2)Cc2ccc3c(c2)CCCN3CC)cc1	0.778
CCN(C(=O)Cc1c(C(=O)O)n(CC)c2ccccc12)c1cccc(Cl)c1	1.06
CCOC(=O)c1cnc2c(OC)cccc2c1Nc1ccc(CC)cc1	1.02
Cc1nn(-c2ccccc2)c(Cl)c1C(=O)Nc1ccc(C)c2cccnc12	0.961
CCOc1ccccc1NC(=O)CSc1nccn1-c1cccc(OC)c1	0.481*
O=C1CN(C(=O)c2ccc(F)cc2)C(c2ccccc2)c2cc(Cl)ccc2N1 (stereo not given)	1.04
CCCN(CCC)S(=O)(=O)c1ccc(C(=O)Nc2nnc(-c3ccccc3Cl)o2)cc1	1.13
O=S(=O)(NCC(Nc1ccccc1)c1ccccc1)c1ccc(Cl)cc1 (stereo not given)	0.984
CCOC(=O)c1cnc2c(C)cc(C)cc2c1Nc1ccc(Cl)cc1	1.24
CCCCn1cnc2cc(NCc3cccc(Br)c3)ccc21	0.253*
CNCC(=O)Nc1c2c(nc3c1CCC3)CCCC2	0.485*
COc1ccc2oc(C(O)c3c(C)oc4ccc(OC)cc34)cc2c1 (stereo not given)	0.947
CCN(CC)CCCNC(=O)CCn1nc(-c2ccccc2)ccc1=O	1.11
COc1ccccc1-c1nnc(SCC(=O)N2CCC(C)CC2)o1	0.904
CCCc1nnc(NC(=O)c2cccc(OCC)c2)s1	1.02
CC1CCN(c2oc(-c3ccccc3)nc2C#N)CC1	0.412*
CCc1ccc(-n2nc(-c3ccc(Cl)cc3)cc2-c2ccc(Cl)cc2)cc1	1.13
Cc1cc(C(=O)NCc2ccccn2)n(-c2ccccc2)n1	0.967
Cc1ccc(-c2nc3ncccc3o2)cc1NC(=O)Cc1ccccc1	1.03
Cc1ccccc1Nc1c(-c2ccccn2)nc2cnccn12	0.804
c1ccc(CNC2CCCc3c2[nH]c2ccc(-c4ccccc4)cc32)cc1 (stereo not given)	0.669
SMILES	CBX7 inh
CCc1ccc(NC(=O)N(CCN2CCOCC2)Cc2ccc3c(c2)CCCN3CC)cc1	0.57
CCOCCCNC(=O)CN1C(=O)CC(C)(C)S(=O)(=O)c2ccccc21	0.974
CCCN(CCC)S(=O)(=O)c1ccc(C(=O)Nc2nnc(C3CC3)o2)cc1	0.528
CCc1nnc(NC(=O)c2ccc(S(=O)(=O)N(CC)CC)cc2)o1	0.103*
OC1CCCCc2c1[nH]c1ccc(C3CCCCC3)cc21 (stereo not given)	0.72
CCn1cnc2cc(NCc3cccc(OC)c3OC)ccc21	0.941
CCOc1ccc2nc(N3CCCC(C(=O)N4CCN(c5ccc(OC)cc5)CC4)C3)sc2c1 (stereo not given)	0.609
CCOc1ccc2nc(N3CCCC(C(=O)NCCCN4CCOCC4)C3)sc2c1 (stereo not given)	0.986
O=c1cnn(Cc2ccccc2)c(=O)n1Cc1ccccc1	0.835
Cc1c(NC(=O)COc2ccc(C(C)(C)C)cc2)cccc1-c1nc2ncccc2o1	0.948
COc1ccc(-c2nc(-c3ccccc3)c(-c3cccs3)[nH]2)c(OC)c1	0.537
